The nature of the test: JC-1 mitochondrial potential readout, lung cancer cells – cell-based, A549, JC-1 fluorescence, basal, 24 h, 100 nL, profiling panel (AID 1138).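 Further: A549 lung adenocarcinoma cells under basal conditions with no added stimulus; test concentration not given here.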 The note with it: higher = more signal.
In turn, `[N-]=[N+]=NCc1ccccc1[C@H]1OC(c2ccc(OCCCO)cc2)=N[C@@]1(CCS(=O)(=O)c1ccccc1)C(=O)NCc1ccccc1` returned a z-score of 0.453.

For `COc1ccc([Si](C)(C)[C@H]2[C@H](CCO)O[C@@]3(C(=O)N(Cc4ccc(N5C(=O)c6ccccc6Oc6ccccc65)cc4)c4ccccc43)[C@@H]2C)cc1`, the z-score worked out at 1.26.

For `O=C(NCC(O)CO)[C@@]1(CCS(=O)(=O)c2ccccc2)COC(c2ccc(OCCCO)cc2)=N1` (some centres undefined), the z-score is -0.583.

Turning to `C=CCC(OC(C)=O)[C@@H]1[C@@H](N(Cc2cccc3ccccc23)C(=O)Cc2ccc(F)cc2)c2cc(OCCCO)ccc2N1C(=O)c1ccc(-c2ccccc2)cc1` (some centres undefined), the z-score came out at 0.577.

In turn, `C=CCNC(=O)[C@@H]1[C@H]2C(=O)O[C@H](c3ccccc3)[C@H](c3ccccc3)N2[C@H](c2ccc(O)cc2)[C@@]12C(=O)N(C(=O)OCCOC)c1ccc(C#CCCO)cc12` displayed a z-score of 0.703.

Molecule `C=CCNC(=O)[C@@H]1[C@H]2C(=O)O[C@H](c3ccccc3)[C@H](c3ccccc3)N2[C@H](c2ccc(OCCO)cc2)[C@@]12C(=O)N(C(=O)OCCOC)c1ccc(C#CCCO)cc12` yielded a z-score of -0.295.

The molecule `C=CCOC(=O)[C@H]1[C@@H]2C(=O)O[C@@H](c3ccccc3)[C@@H](c3ccccc3)N2[C@@H](c2ccc(OCCOC(=O)[C@H]3C[C@H]4C(=O)N[C@@H](CCCCNC(C)=O)C(=O)N4[C@H]3c3cccc(OCCO)c3)cc2)[C@]12C(=O)Nc1ccc(I)cc12` yielded a z-score of -1.46.

As for `COCCOC(=O)N1C(=O)[C@@]2(c3cc(C#CC4=CCCCC4)ccc31)[C@H](c1ccc(O)cc1)N1[C@H](c3ccccc3)[C@H](c3ccccc3)OC(=O)[C@H]1[C@@H]2C(=O)NC[C@H](O)c1ccccc1`, the z-score was -1.14.

With `CN1C(=O)C2C=CC(C(O)c3ccc(I)cc3)N(Nc3ccccc3)C2C1=O` (centres undefined), the z-score came to 0.255.
